Experiment [1] in a line: resazurin metabolic signal in HepG2 cells – cell-based, resazurin fluorescence, 24 h, PK04 Diversity Set, profiling panel (AID 1172). The note with it: HepG2 viability, higher = more signal. (In general: Resazurin is reduced to fluorescent resorufin, in cell work by metabolically active cells.)
A short description of experiment [2]: budding yeast growth changes without added modifier – OD600, strain BY4716, 24 h, basal condition, primary screen (AID 1173). As to conditions: S. cerevisiae BY4716 growth, OD600, 24 h; higher = more signal, called active from +8 up or from −8 down.
Experiment [3] can be described thus: viability profiling in MM1S myeloma cells – cell-based, resazurin fluorescence, basal, 24 h, PK04 Diversity Set, profiling panel (AID 1174).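 Also: MM1S multiple myeloma cell line.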 As to conditions: higher = more signal, called active from +8 up or from −8 down.
Experiment [4] deals with Dihydroorotate dehydrogenase (quinone), mitochondrial (Plasmodium falciparum (isolate 3D7)) (UniProt Q08210). The experiment is described as follows: inhibition of P. falciparum DHODH – biochemical, C-terminal His tag, absorbance 600 nm, primary screen (AID 1175).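 Also: recombinant parasite enzyme with a five histidine tag at its C terminus.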 The note with it: PfDHODH enzyme, DCIP absorbance 600 nm; higher = more signal, called active from +8 up or from −8 down.

Experiment [5] can be described thus: inhibition of PAO1 biofilm formation – strain PAO1, LB-PBS medium, absorbance 600 nm, primary screen (AID 1176). The note with it: P. aeruginosa PAO1 growth/biofilm, A600, 12 h; higher = more signal.
The nature of experiment [6]: growth modulation of vineyard yeast isolate – strain RM11-1a, OD600, basal, 24 h, primary screen (AID 1177).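 Also: cultures grown under basal conditions with no added stressor.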 The note with it: S. cerevisiae RM11-1a growth, OD600, 24 h; higher = more signal, called active from +8 up or from −8 down.
A short description of experiment [7]: growth of efflux-deficient E. coli DRC39 – strain DRC39, OD650, 24 h, E. coli filamentation inducers, primary screen (AID 1178).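 Also: growth measured as culture turbidity by optical density at 650 nm.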 The note with it: E. coli DRC39 acrAB, higher = more signal, called active from +8 up or from −8 down.
A short description of experiment [8]: growth of efflux-deficient E. coli DRC39 – strain DRC39, OD650, 48 h, E. coli filamentation inducers, primary screen (AID 1179).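 Also: screen aims at cell division blockers that make cells filament.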 As to conditions: E. coli DRC39 delta-acrAB growth, higher = more signal, called active from +8 up or from −8 down.
Experiment [9] in a line: viability profiling in RPMI8226 myeloma cells – cell-based, resazurin fluorescence, basal, 24 h, PK04 Diversity Set, profiling panel (AID 1180).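 Also: RPMI8826 multiple myeloma cell line at 5000 cells per well.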 As to conditions: higher = more signal.
Experiment [10] addresses E3 ubiquitin-protein ligase XIAP (Homo sapiens) (UniProt P98170). The experiment in a line: small molecules binding XIAP protein – biophysical, small-molecule microarray, fluorescence 635 nm, primary screen (AID 1181).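 Also: score merges 667 nm emission and signal to noise over triplicate slides.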 As to conditions: higher = more signal.
For experiment [11], the system named is XIP peptide (Xip251-270) binding. The experiment is described as follows: XIP fragment 251-270 binding compounds – biochemical, small-molecule microarray, fluorescence 635/667 nm, 0.1 µg/mL protein, primary screen (AID 1182). As to conditions: fluorescent protein binding, 635 nm, higher = more signal, called active from +8 up or from −8 down.
The test system of experiment [12] is XIP peptide (Xip251-270). The experiment in a line: compounds binding XIP fragment 251-270 – biochemical, small-molecule microarray, fluorescence 635/667 nm, 0.5 µg/mL protein, primary screen (AID 1183). The note with it: fluorescence 635 nm, higher = more signal.
The nature of experiment [13]: blood-stage malaria parasite viability loss – strain 3D7, DAPI fluorescence, 100 nL, primary screen (AID 1184).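 Also: parasites grown inside human red blood cells in medium with human serum.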 As to conditions: P. falciparum 3D7 growth, 3 d, higher = more signal.
Experiment [14] has as its target Homeobox protein Hox-A13 (Mus musculus) (UniProt Q62424). The experiment is described as follows: disruptors of Hoxa13 oligonucleotide interaction – biochemical, fluorescence polarization, labeled oligonucleotide, primary screen (AID 1185). The note with it: Hoxa13:DNA binding, 15 min, higher = more signal, called active from +8 up or from −8 down. For orientation: Polarisation of emitted light reports the rotation of a fluorescent probe.

Where “and” joins values, the source holds several entries; their conditions need not be identical. Identical values can stand only once. Calls of active or inactive are those of the source. Unless noted, no rule for the calls is given here.

Seven molecules from PubChem BioAssay can be followed below.

E3 ubiquitin-protein ligase XIAP (Homo sapiens), sequence (P98170 whole entry, looked up, the tested form may be a part): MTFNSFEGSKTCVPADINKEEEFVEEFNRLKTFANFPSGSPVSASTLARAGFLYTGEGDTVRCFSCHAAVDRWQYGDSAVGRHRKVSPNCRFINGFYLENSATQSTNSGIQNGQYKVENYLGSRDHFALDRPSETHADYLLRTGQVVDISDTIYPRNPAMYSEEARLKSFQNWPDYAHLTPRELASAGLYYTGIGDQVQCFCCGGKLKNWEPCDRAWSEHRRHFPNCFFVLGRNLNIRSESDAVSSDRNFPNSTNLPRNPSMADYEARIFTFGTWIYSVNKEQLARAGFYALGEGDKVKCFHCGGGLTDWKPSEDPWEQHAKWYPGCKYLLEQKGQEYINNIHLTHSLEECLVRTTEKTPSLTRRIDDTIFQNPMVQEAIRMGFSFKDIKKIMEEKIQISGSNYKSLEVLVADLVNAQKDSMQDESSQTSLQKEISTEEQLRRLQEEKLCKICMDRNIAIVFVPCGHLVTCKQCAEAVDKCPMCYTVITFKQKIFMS
Dihydroorotate dehydrogenase (quinone), mitochondrial (Plasmodium falciparum (isolate 3D7)), sequence (Q08210 whole entry, looked up): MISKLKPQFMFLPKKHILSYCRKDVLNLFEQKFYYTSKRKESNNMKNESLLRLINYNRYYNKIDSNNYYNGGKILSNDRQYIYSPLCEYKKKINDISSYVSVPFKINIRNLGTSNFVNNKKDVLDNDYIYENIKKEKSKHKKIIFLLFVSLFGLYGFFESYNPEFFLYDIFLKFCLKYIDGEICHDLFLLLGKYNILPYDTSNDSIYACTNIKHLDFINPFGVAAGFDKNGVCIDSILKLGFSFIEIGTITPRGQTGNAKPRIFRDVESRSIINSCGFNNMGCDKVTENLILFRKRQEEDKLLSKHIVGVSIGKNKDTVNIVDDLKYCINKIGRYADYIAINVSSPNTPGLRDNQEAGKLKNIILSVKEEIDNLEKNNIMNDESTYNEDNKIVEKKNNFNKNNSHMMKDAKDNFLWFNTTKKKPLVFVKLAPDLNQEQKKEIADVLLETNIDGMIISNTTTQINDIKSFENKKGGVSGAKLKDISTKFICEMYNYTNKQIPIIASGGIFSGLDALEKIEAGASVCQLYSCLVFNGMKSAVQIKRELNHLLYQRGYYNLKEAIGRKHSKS
Homeobox protein Hox-A13 (Mus musculus), sequence (Q62424 whole entry, looked up): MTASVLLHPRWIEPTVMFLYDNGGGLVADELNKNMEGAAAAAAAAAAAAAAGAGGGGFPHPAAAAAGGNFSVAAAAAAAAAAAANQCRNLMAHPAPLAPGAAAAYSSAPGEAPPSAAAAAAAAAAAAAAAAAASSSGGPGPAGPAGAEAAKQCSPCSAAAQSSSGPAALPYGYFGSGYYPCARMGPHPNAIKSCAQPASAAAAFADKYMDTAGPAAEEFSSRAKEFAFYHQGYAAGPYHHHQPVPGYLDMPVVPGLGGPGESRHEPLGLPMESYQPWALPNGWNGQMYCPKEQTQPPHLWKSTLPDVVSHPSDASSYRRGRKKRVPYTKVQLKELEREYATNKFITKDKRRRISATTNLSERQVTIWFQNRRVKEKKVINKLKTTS

Regarding `COc1ccc(-c2ccc3c(n2)CCCN3CC(O)CN2CCCc3nc(-c4ccc(Br)cc4)ccc32)cc1` (stereo not drawn), the z-score in experiment [1] is -0.721 and 0.465; in [2], -4.64 (inactive) and -1.56 (inactive); in experiment [3], -0.791 (inactive) and -0.334 (inactive); in experiment [5], -0.139 (inactive) and -0.245 (inactive); in [6], 0.665 (inactive) and 0.0647 (inactive); in experiment [7] it was 0.336 (inactive) and 0.725 (inactive). Further, the z-score in experiment [8] is 0.191 (inactive) and 0.761 (inactive); in [9], -0.286 and -0.439; in [13] it was -0.309 and 0.613; in experiment [14], -3.36 (inactive) and -1.95 (inactive). The composite z-score is 0.0106 (inactive) and 0.0126 (inactive) in experiment [4]; 1.04 and 0.94 in [10]; 0.947 (inactive) and 1.14 (inactive) in experiment [11]; 0.717 and 0.257 in experiment [12].
Take `CCCC[C@@H]1CN2[C@@H](CC[C@@H](C)[C@@H]2c2ccc(Br)cc2)C(=O)O1`: the z-score was -0.175 and 0.523 in experiment [1]; -1.57 (inactive) and -1.39 (inactive) in [2]; 0.0509 (inactive) and 0.231 (inactive) in [3]; -0.221 (inactive) and -0.175 (inactive) in experiment [5]; 0.229 (inactive) and -0.0641 (inactive) in experiment [6]; 0.777 (inactive) and 0.606 (inactive) in experiment [7]. The z-score was 0.535 (inactive) and -1.07 (inactive) in experiment [8]; 0.387 and 0.756 in [9]; 0.524 and 0.888 in experiment [13]; -3.5 (inactive) and -2.53 (inactive) in experiment [14]. For the same molecule, the composite z-score in experiment [4] is 0.466 (inactive) and -0.248 (inactive); in experiment [10] it was 0.0537 and -0.185; in experiment [11], 0.177 (inactive) and 0.122 (inactive); in experiment [12] it was 0.712 and 0.647.
As to `CCCC[C@@H]1CN2[C@H](c3ccc(Br)cc3)[C@@H](C)CC[C@H]2C(=O)O1`, the z-score in experiment [1] was 0.0187 and 0.563; in experiment [2], -1.99 (inactive) and -1.8 (inactive); in experiment [3], 0.0474 (inactive) and 0.358 (inactive); in experiment [5], 0.192 (inactive) and -0.172 (inactive); in experiment [6], 0.434 (inactive) and -0.478 (inactive); in experiment [7], 1.06 (inactive) and 0.354 (inactive). Besides, the z-score is 0.958 (inactive) and 0.41 (inactive) in [8]; 0.735 and 0.839 in experiment [9]; -0.0735 and 0.113 in [13]; -1.48 (inactive) and -3.43 (inactive) in experiment [14]. Further, the composite z-score was 0.0663 (inactive) and -0.155 (inactive) in experiment [4]; -0.256 and -0.352 in experiment [10]; 0.744 (inactive) and -0.433 (inactive) in experiment [11]; -0.322 and -0.118 in experiment [12].
Take `COC(=O)C1=C(C)N(Cc2ccccc2)[C@]23O[C@](C(=O)OC)(C(=O)N2[C@@H]1c1ccccc1)[C@H]1C(=O)N(C)C(=O)[C@H]13`: the z-score was 0.101 and 1.13 in [1]; -0.974 (inactive) and -1.6 (inactive) in [2]; 0.856 (inactive) and 0.302 (inactive) in [3]; -1.59 (inactive) in experiment [5]; 1.09 (inactive) and -0.535 (inactive) in experiment [6]; -0.34 (inactive) and 0.732 (inactive) in [7]. Further, the z-score in experiment [8] is 0.207 (inactive) and 0.764 (inactive); in [9], 0.389 and -0.0962; in [13], -0.979 and 0.027; in experiment [14] it was -3.58 (inactive) and -1.73 (inactive). In addition, the composite z-score was 0.207 (inactive) and 0.467 (inactive) in experiment [4]; 0.072 and 2.05 in experiment [10]; 0.0247 (inactive) and -0.317 (inactive) in [11]; 0.706 and -0.282 in experiment [12].
`Cc1cc2c(nc1C)CCCN2CC(O)CN1CCCc2nc(-c3ccc(Br)cc3)ccc21` (stereo not drawn): the z-score in experiment [1] is -0.366 and -0.367; in experiment [2] it was -7.09 (inactive) and -1.64 (inactive); in experiment [3], -0.959 (inactive) and -0.771 (inactive); in experiment [5], -0.257 (inactive) and -0.0569 (inactive); in [6], 1.37 (inactive) and 0.795 (inactive); in experiment [7], -0.342 (inactive) and 0.458 (inactive). Also, the z-score in experiment [8] is -0.752 (inactive) and 0.0169 (inactive); in experiment [9] it was 0.0199 and -0.821; in experiment [13] it was -0.614 and 0.112; in experiment [14] it was -7.89 (inactive) and -7.9 (inactive). In addition, the composite z-score in experiment [4] is 1.95 (inactive) and 1.18 (inactive); in [10] it was 1.1 and 1.9; in experiment [11], 1.5 (inactive) and 4.73 (inactive); in experiment [12], 0.719 and 0.327.
In the case of `CC(C)CON=C1C[C@@H](O)[C@@H](O)[C@@H]2[C@@H]3C(=O)N(c4cccc(Oc5ccccc5)c4)C(=O)[C@@H]3CC[C@H]12`, the z-score is 0.608 in experiment [1]; 0.121 (inactive) in experiment [2]; 0.768 (inactive) in [3]; 0.34 (inactive) in experiment [5]; 0.79 (inactive) in experiment [6]; 0.85 (inactive) in experiment [7]. Besides, the z-score in experiment [8] is 0.0947 (inactive); in [9], 1.33; in [13], -0.638; in experiment [14], 0.875 (inactive). Besides, the composite z-score was -0.564 (inactive) in [4], -0.055 in experiment [10], 0.0483 (inactive) in [11] and 0.741 in experiment [12].
Take `CO[C@H]1COC(=O)CC=C[C@@H](C)COC(=O)[C@H](CCSC)NC(=O)CC=C[C@@H]1C`: the z-score is -0.591 and 0.597 in experiment [1]; -0.92 (inactive) and -2.28 (inactive) in experiment [2]; -0.473 (inactive) and 1.67 (inactive) in [3]; 0.0821 (inactive) in experiment [5]; -0.177 (inactive) and -0.642 (inactive) in experiment [6]; 0.277 (inactive) and 0.719 (inactive) in [7]. Besides, the z-score was -1.27 (inactive) and 0.0985 (inactive) in experiment [8]; -0.0162 and 1 in experiment [9]; -1.51 and -0.356 in experiment [13]; -0.947 (inactive) and -0.902 (inactive) in experiment [14]. Also, the composite z-score is 0.177 (inactive) and 0.0636 (inactive) in experiment [4]; 0.266 and 0.0623 in [10]; 0.218 (inactive) and 0.322 (inactive) in [11]; 0.421 and 0.562 in [12].
